Experiment [1] deals with Catechol O-methyltransferase (Homo sapiens) (UniProt P21964). As to the kind of experiment: Confirmatory Screen for Target Class Profiling of Small Molecule Inhibitors of Methyltransferases (AID 1745852; calls by dose curve; as to activity change, negative = inhibition: % is scaled to controls: 0 for no effect and ±100 for the full control effect). The settings on record: MTase-Glo luminescence, SAH detection, recombinant enzyme; measured here: COMT max response; stronger effect = lower value.
For experiment [2], the target named is Guanidinoacetate N-methyltransferase (Homo sapiens) (UniProt Q14353). Described as above. As to conditions: MTase-Glo luminescence, SAH detection, recombinant enzyme; at 57.3 µM (top of the series).
Experiment [3] deals with Nicotinamide N-methyltransferase (Homo sapiens) (UniProt P40261). Described as above. As to conditions: MTase-Glo luminescence, SAH detection, recombinant enzyme; measured here: NNMT max response; stronger effect = lower value.
Experiment [4] concerns the target Phenylethanolamine N-methyltransferase (Homo sapiens) (UniProt P11086). The description is as above. The settings on record: MTase-Glo luminescence, SAH detection, recombinant enzyme; measured here: PNMT max response; stronger effect = lower value.
The target in experiment [5] is Metallo-beta-lactamase type 2 (Klebsiella pneumoniae) (UniProt C7C422). As to the kind of experiment: qHTS to identify inhibitors of the New Delhi Metallo-beta-lactamase (NDM): assay validation screen against the NCATS LOPAC Collection (AID 1794843).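 Also: nitrocefin turnover by NDM-1 measured as 485 nm absorbance at plateau; % is scaled to controls: 0 for no effect and ±100 for the full control effect.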 The settings on record: NDM-1 enzyme, nitrocefin hydrolysis, absorbance 485 nm; series mostly up to 38.4 µM. Summed up:
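NDM-1 at 2 nM final in 50 mM HEPES pH 7.0, 1 uM ZnSO4, 0.01% Tween20, preincubated with LOPAC compounds pinned in DMSO; 50 uM nitrocefin (stock) added. Hydrolysis read as absorbance at 485 nm in the plateau phase.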
Background: qHTS replaces the single test concentration by a dilution series.

Experiment [6] has as its target Glutathione peroxidase 1 (Homo sapiens) (UniProt P07203). Put plainly: Primary qHTS Assay for Inhibitors of Recombinant Selenoprotein Glutathione Peroxidase 1 (GPX1) (AID 1845191). Also: nearly all actives have a fitted effect of over 65% in size. Also: potency is read from the fitted curve at half-maximal effect. As to activity, negative = inhibition: % is scaled to controls: 0 for no effect and ±100 for the full control effect. The settings on record: recombinant GPX1, GR-coupled NADPH fluorescence, 15 min; series mostly up to 48.8 µM. The method in brief:
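GPX1 10 nM, GR 100 nM, GSH 1 mM, NADPH 0.5 mM, CHP 0.5 mM (final). 30-min cpd preincubation, RT. Ex340/Em450 read t=0, t=15 min.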

The target in experiment [7] is Phospholipid hydroperoxide glutathione peroxidase GPX4 (Homo sapiens) (UniProt P36969). As to the kind of experiment: Primary qHTS Assay for Inhibitors of Recombinant Selenoprotein Glutathione Peroxidase 4 (GPX4) (AID 1845192). Also: nearly all actives have a fitted effect of over 65% in size. The settings on record: recombinant GPX4, GR-coupled NADPH fluorescence, 15 min; series mostly up to 50 µM. Summed up: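 qHTS, GR-coupled: GPX4 200 nM + cpd 30 min RT → GSH 1 mM, NADPH 0.5 mM, GR 100 nM → CHP 0.5 mM start; fluor 340/450 at t0 and t15 min; no-enzyme wells as control.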

Experiment [8] can be described thus: qHTS profiling for inhibitors of Plasmodium falciparum proliferation (AID 504749). Also: potency is read from the fitted curve at half-maximal effect.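 As to activity, negative = inhibition: 0% = DMSO vehicle and full inhibition = artemisinin control.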 As to all read-outs here: nearly all actives have a fitted effect of over 60% in size. The settings on record: P. falciparum in erythrocytes, SYBR Green DNA, 72 h; for activity, negative = inhibition: at 28.7 µM (top of the series). Summed up: (§1)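 Quantitative HTS: compounds pinned into medium, infected erythrocytes added (0.3% parasitemia, 2.5% hematocrit), 72 h culture at 37 C under 5% CO2. Saponin/Triton lysis with SYBR Green I, overnight RT, then fluorescence read.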

A further experiment relates to AA1029. The description is as above. As to conditions: P. falciparum in erythrocytes, SYBR Green DNA, 72 h; series mostly up to 28.7 µM. The method in brief:
as §1

The next experiment concerns AS120. The experiment is described as above. As to conditions: P. falciparum in erythrocytes, SYBR Green DNA, 72 h; series mostly up to 28.7 µM. The method in brief:
as §1

The test system of a further experiment is ATS189. Described as above. The settings on record: P. falciparum in erythrocytes, SYBR Green DNA, 72 h; series mostly up to 28.7 µM. Summed up: as §1
The next experiment has as its system ATS95. The experiment is described as above. The settings on record: P. falciparum in erythrocytes, SYBR Green DNA, 72 h; series mostly up to 28.7 µM. Summed up:
as §1

Experiment [9] can be described thus: NCATS anti-infectives library activity on HEK293 viability as a counter-qHTS vs the C. elegans viability qHTS (AID 1745854). Also: % is scaled to controls: 0 for no effect and ±100 for the full control effect. As to conditions: HEK293 viability counter-screen; series mostly up to 41.8 µM. Summed up:
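Cytotoxicity counter-screen to a worm viability qHTS: CellTiter-Glo luminescence read 10 min after reagent addition. Compounds (final up to 41.7 uM, a 1:5 dilution series) incubated 24 hr at 37C with 1,500 HEK293 cells per well; digitonin control.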

Another experiment relates to 3D7. As to the kind of experiment: qHTS profiling for inhibitors of Plasmodium falciparum proliferation (AID 504749). Also: nearly all actives have a fitted effect of over 60% in size. Also: potency is read from the fitted curve at half-maximal effect.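 As to activity, negative = inhibition: 0% = DMSO vehicle and full inhibition = artemisinin control.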 The settings on record: P. falciparum in erythrocytes, SYBR Green DNA, 72 h; series mostly up to 28.7 µM. The method in brief:
as §1

The subject of another experiment is 7G8. The description is as above. The settings on record: P. falciparum in erythrocytes, SYBR Green DNA, 72 h; series mostly up to 28.7 µM. The method in brief: as §1
Experiment [10] concerns the target Luciferin 4-monooxygenase (Photinus pyralis) (UniProt P08659). Put plainly: Primary firefly luciferase (FLuc) qHTS assay for identification of artifact compounds. (AID 1845220).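 Also: plate controls were DMSO vehicle for no effect and no enzyme for full effect; nearly all actives have a fitted effect of over 60% in size.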 As to conditions: purified firefly luciferase, luminescence, 5 min; series mostly up to 54.1 µM. The method in brief:
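In this counter-screen for luciferase artifacts, test compounds met substrate (10 uM each luciferin and ATP) before 10 nM enzyme started the reaction. Light output was measured 5 min later.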

A short description of experiment [11]: Primary fluorescence-based thiol-reactive (MSTI) qHTS assay for identification of artifact compounds. (AID 1845221).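 Also: thiol-reactive compounds lower the probe fluorescence signal; nearly all actives have a fitted effect of over 65% in size.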 The settings on record: MSTI thiol-reactivity probe, 1 h; series mostly up to 53.8 µM. The method in brief:
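Curve-fitted percent inhibition (4-parameter Hill) derived from fluorescence, Ex 525/Em 598 nm, scaled with Acetyl-MSTI and MSTI; 1 h incubation at room temperature.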

For experiment [12], the system named is Nanoluciferase (engineered Oplophorus gracilirostris luciferase). Put plainly: Primary Nanoluciferase (NLuc) qHTS assay for identification of artifact compounds. (AID 1845222).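 Also: NLuc secreted into diluted conditioned medium of S16 cells.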 The settings on record: NLuc-conditioned medium, Nano-Glo luminescence, 5 min; series mostly up to 54.1 µM. Summed up:
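Using secreted nanoluciferase in S16 culture medium (0.22 um filtered, 1:55 dilution), compounds were preincubated 15 min at RT. Signal was generated with Nano-Glo reagent (1:100) over 5 min.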

The nature of experiment [13]: Primary redox qHTS assay for identification of artifact compounds. (AID 1845223).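 Also: 0% = DMSO and 100% = reference compound.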 The settings on record: Amplex Red/HRP redox cycling with DTT, fluorescence; series mostly up to 53.8 µM. The method in brief:
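Redox-cycling detection via DTT (250 uM final) oxidation coupled to Amplex Red (25 uM)/HRP (250 mU/mL) in HBSS. 15 min preincubation plus 30 min after DTT, room temperature. Ex/Em 525/598 nm; 4-parameter Hill fit against DMSO and 10 uM DA3003.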

Molecules are shown by their SMILES. Records with an inconclusive call do not appear. Active and inactive are the calls of the source. Unless noted, calls follow the shape of the dose curve; as a rule, active = well fitted curve in the direction sought with a large enough effect; inconclusive = small, poorly fitted or top-dose-only effect, or another doubt; inactive = no such curve, though single readings can be large; an effect the other way counts as inactive or inconclusive.

Chain of Catechol O-methyltransferase (Homo sapiens) (P21964 whole entry, looked up): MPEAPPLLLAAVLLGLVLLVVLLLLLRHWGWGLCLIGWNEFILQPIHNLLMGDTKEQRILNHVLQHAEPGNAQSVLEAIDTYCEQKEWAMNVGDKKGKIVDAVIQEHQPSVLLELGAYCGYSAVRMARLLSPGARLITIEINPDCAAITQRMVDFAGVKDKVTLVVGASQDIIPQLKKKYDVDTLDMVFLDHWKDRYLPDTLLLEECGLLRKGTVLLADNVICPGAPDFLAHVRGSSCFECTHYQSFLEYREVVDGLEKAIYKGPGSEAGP
Chain of Phenylethanolamine N-methyltransferase (Homo sapiens) (P11086 whole entry, looked up): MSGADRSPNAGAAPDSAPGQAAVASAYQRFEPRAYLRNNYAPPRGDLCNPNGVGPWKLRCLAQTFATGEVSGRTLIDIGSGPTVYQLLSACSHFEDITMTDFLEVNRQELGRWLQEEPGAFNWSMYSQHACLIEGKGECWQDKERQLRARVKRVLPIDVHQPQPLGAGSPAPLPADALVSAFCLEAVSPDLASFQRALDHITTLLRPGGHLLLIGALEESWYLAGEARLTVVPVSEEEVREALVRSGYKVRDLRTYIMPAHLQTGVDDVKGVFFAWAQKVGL
Chain of Nicotinamide N-methyltransferase (Homo sapiens) (P40261 whole entry, looked up): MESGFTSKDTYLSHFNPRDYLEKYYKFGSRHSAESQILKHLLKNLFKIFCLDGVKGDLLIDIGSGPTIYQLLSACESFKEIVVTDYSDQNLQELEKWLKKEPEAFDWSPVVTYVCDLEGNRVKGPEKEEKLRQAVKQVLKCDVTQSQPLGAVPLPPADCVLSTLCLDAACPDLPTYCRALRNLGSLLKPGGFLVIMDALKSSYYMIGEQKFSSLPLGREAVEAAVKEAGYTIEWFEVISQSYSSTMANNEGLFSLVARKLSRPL
Chain of Phospholipid hydroperoxide glutathione peroxidase GPX4 (Homo sapiens) (P36969 whole entry, looked up): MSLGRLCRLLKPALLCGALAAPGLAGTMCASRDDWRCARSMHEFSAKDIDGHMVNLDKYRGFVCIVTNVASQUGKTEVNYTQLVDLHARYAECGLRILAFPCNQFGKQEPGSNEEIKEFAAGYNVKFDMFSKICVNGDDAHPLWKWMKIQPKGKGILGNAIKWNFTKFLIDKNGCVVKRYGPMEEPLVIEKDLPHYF
Chain of Glutathione peroxidase 1 (Homo sapiens) (P07203 whole entry, looked up): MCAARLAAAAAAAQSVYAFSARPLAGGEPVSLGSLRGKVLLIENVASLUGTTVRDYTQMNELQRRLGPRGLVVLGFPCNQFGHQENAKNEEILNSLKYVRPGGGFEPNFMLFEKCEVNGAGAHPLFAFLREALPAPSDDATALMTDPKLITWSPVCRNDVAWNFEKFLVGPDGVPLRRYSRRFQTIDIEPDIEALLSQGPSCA
Chain of Metallo-beta-lactamase type 2 (Klebsiella pneumoniae) (C7C422 whole entry, looked up): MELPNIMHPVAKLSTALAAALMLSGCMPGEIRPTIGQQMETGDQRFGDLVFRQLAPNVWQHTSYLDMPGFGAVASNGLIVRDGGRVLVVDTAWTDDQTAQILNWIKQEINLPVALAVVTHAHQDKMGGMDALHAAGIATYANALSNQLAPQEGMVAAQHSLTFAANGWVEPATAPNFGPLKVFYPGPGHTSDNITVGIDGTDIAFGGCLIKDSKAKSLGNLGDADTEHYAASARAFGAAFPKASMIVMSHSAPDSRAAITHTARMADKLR

As to `COC(=O)[C@@H](N)Cc1ccc(O)c(O)c1`, the activity was 134% in [1], 4.06% in experiment [3] and 5.34% in experiment [4]. Moreover, the activity change, negative = inhibition in experiment [2] is 1.23%. Also, the Potency entry (in experiment [5]; in experiment [6]; in the experiment with AA1029; with AS120; with ATS189; in the experiment on ATS95) was “inactive” in each case. Moreover, in experiment [7], the outcome is “inactive”. The activity, negative = inhibition in [8] (parasite line B) was -10.7% (inactive).

Take `Nc1nc(N)c2nc(-c3ccccc3)c(N)nc2n1`: the outcome in experiment [9] and in [7] was “inactive” each time. The Potency entry (in [5]; in the experiment on AA1029; with AS120; in the experiment on ATS189; in the experiment on ATS95) was “inactive” in each case. In addition, the Potency in experiment [6] was 2.86 µM (active); in [8] (parasite line A), 2 µM (active); in the experiment on 3D7 it was 7.08 µM (active). Besides, in experiment [8] (parasite line B), the activity, negative = inhibition was 5.12% (inactive).

Turning to `CN(C)CCCN1c2ccccc2Sc2ccc(C(F)(F)F)cc21`, the outcome in experiment [9] and in experiment [7] was “inactive” each time. The Potency result (in [5]; in experiment [6]; with ATS95) was “inactive” in each case. Besides, the Potency in the experiment on 7G8 is 5.01 µM (active).

`CCCN(CCC)CCc1cccc2c1CC(=O)N2`: the activity is 9.88% in [1], 1.36% in experiment [3] and 4.72% in [4]. Further, the activity change, negative = inhibition in experiment [2] stood at 6.02%. Moreover, the Potency result (in experiment [5]; in [6]; in the experiment on 3D7; with 7G8; in the experiment with AA1029; in the experiment on AS120) was “inactive” each time. The Potency result in the experiment with ATS189 and with ATS95 was “inactive” in each case. For the same compound, the outcome in experiment [7] was “inactive”. Moreover, the activity, negative = inhibition in [8] (parasite line A) was -9.53% (inactive); in [8] (parasite line B) it was -8.71% (inactive).

On to `Cc1cccc(C)c1NC(=O)C(C)N` (stereo unspecified), for which the Potency entry in experiment [5] and in experiment [6] was “inactive” in each case. Further, the outcome in [7] was “inactive”.

For the compound `CCCN1C[C@H](CSC)C[C@@H]2c3cccc4[nH]cc(c34)C[C@H]21`, the activity was -0.209% in experiment [1], -3.93% in experiment [3] and 0.569% in experiment [4]. Moreover, the activity change, negative = inhibition in [2] came out at 5.03%. Further, the Potency entry (in experiment [5]; in experiment [6]; in the experiment with 3D7) was “inactive” throughout. Also, the outcome in experiment [7], in [10], in experiment [11], in experiment [12] and in experiment [13] was “inactive” each time. Further, the Potency was 11.2 µM (active) in the experiment on 7G8, 12.6 µM (active) in the experiment with AS120 and 7.94 µM (active) in the experiment on ATS95.

Consider `C=CCc1ccccc1OCC(O)CNC(C)C` (stereo unspecified), for which the outcome in experiment [9] and in [7] was “inactive” in each case. In addition, the Potency entry (in experiment [5]; in [6]; with 3D7) was “inactive” throughout. The activity, negative = inhibition in experiment [8] (parasite line A) was -5.93% (inactive). For the same compound, the Potency was 8.91 µM (active) with 7G8, 10 µM (active) in the experiment with AA1029 and 4.47 µM (active) with AS120.

With `COC(=O)C1=C(C)NC(C)=C(C(=O)OCCN(C)Cc2ccccc2)C1c1cccc([N+](=O)[O-])c1` (stereo unspecified), the Potency result in [5] and in [6] was “inactive” throughout. Further, the outcome in experiment [7] is “inactive”.

In the case of `CNCCCN1c2ccccc2CCc2ccccc21`, the outcome in experiment [9] and in [7] was “inactive” throughout. Moreover, the Potency entry in experiment [5] and in experiment [6] was “inactive” throughout.

On to `CN(C)[C@@H]1C(=O)C(C(N)=O)=C(O)[C@@]2(O)C(=O)C3=C(O)c4c(O)ccc(Cl)c4[C@@H](O)[C@H]3C[C@@H]12`, for which the results for the activity in experiment [1], in experiment [3] and in experiment [4] were -43.5%, -3.56% and 2.12%, respectively. Further, in experiment [2], the activity change, negative = inhibition came to 8.05%. In addition, the Potency result in experiment [5] and in experiment [6] was “inactive” in each case. Also, the outcome in experiment [7] is “inactive”.

With `CN/C(=C\[N+](=O)[O-])NCCSCc1ccc(CN(C)C)o1`, the Potency result in experiment [5] and in experiment [6] was “inactive” in each case. Also, in experiment [7], the outcome is “inactive”.

As for `NC1=NCC2c3ccccc3Cc3ccccc3N12` (stereo unspecified), the activity in experiment [1] was -1.67%; in [3], -14.5%; in experiment [4], -3.06%. Also, in [2], the activity change, negative = inhibition worked out at 4.05%. Also, the Potency result (in [5]; in experiment [6]; in the experiment with 3D7; in the experiment with AA1029; in the experiment on AS120; in the experiment with ATS189) was “inactive” each time. For the same compound, the Potency entry in the experiment on ATS95 is “inactive”. In addition, the outcome in [7] is “inactive”. Further, the activity, negative = inhibition in [8] (parasite line A) is -23% (inactive).

The record behind these values is PubChem BioAssay (NCATS).
